# Calls of active or inactive are those of the source. Unless noted, no rule for the calls is given here.
# Experiments:
# [1] = A549 cell viability effects, profiling panel, calcein-AM fluorescence, 48 h, basal (AID 1162); settings: higher = more signal; also: test concentration not given here
# [2] = adipocyte viability effects, profiling panel, cell-based, 3T3-L1 adipocytes, calcein-AM fluorescence, 48 h, basal (AID 1163); settings: 3T3-L1 adipocytes viability, higher = more signal; also: test concentration not given here
# [3] = HepG2 cell viability effects, profiling panel, calcein-AM fluorescence, 48 h, basal (AID 1164); settings: higher = more signal; also: test concentration not given here
# [4] = MM1S cell viability effects, profiling panel, calcein-AM fluorescence, 48 h, basal (AID 1165); settings: higher = more signal;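 also: viability of MM1S multiple myeloma cells under basal unstimulated conditions; test concentration not given here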
# [5] = basal RPMI8226 viability, no added stimulus, profiling panel, cell-based, calcein-AM fluorescence, 48 h, PK04 Diversity Set (AID 1166); settings: RPMI8226 myeloma viability, higher = more signal;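 also: cells grown under basal conditions without added stimulus; test concentration not given here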
# [6] = basal HepG2 mitochondrial membrane potential changes, profiling panel, cell-based, JC-1 fluorescence, 24 h, 100 nL compound (AID 1167); settings: higher = more signal; also: test concentration not given here
# [7] = basal 3T3-L1 adipocyte mitochondrial potential changes, profiling panel, cell-based, JC-1 fluorescence, 3T3-L1 adipocytes, 24 h, 100 nL compound (AID 1168); settings: JC-1 mitochondrial fluorescence, higher = more signal, called active from +8 up or from −8 down; also: test concentration not given here
# [8] = basal RPMI8226 mitochondrial membrane potential changes, profiling panel, cell-based, JC-1 fluorescence, 24 h, 100 nL compound (AID 1169); settings: RPMI8226 myeloma, JC-1 mitochondrial potential fluorescence, higher = more signal; also: test concentration not given here
# [9] = basal MM1S mitochondrial membrane potential changes, profiling panel, cell-based, JC-1 fluorescence, 24 h, 100 nL compound (AID 1170); settings: higher = more signal; also: test concentration not given here
# [10] = A549 lung cancer cell viability effects, profiling panel, resazurin fluorescence, 24 h, PK04 Diversity Set (AID 1171); settings: higher = more signal, called active from +8 up or from −8 down; also: test concentration not given here
# [11] = HepG2 liver cancer cell viability effects, profiling panel, resazurin fluorescence, 24 h, PK04 Diversity Set (AID 1172); settings: higher = more signal; also: test concentration not given here
# [12] = basal S. cerevisiae growth modulation, no modifier, primary screen, OD600, strain BY4716, 24 h, basal condition (AID 1173); settings: OD600, 24 h, higher = more signal, called active from +8 up or from −8 down
# [13] = MM1S myeloma cell viability, profiling panel, resazurin fluorescence, basal, 24 h, PK04 Diversity Set (AID 1174); settings: higher = more signal, called active from +8 up or from −8 down;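 also: MM1S multiple myeloma cell line; test concentration not given here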
# [14] = biological target: Dihydroorotate dehydrogenase (quinone), mitochondrial (Plasmodium falciparum (isolate 3D7)) (UniProt Q08210); assay: PfDHODH enzyme inhibitors, primary screen, biochemical, C-terminal His tag, absorbance 600 nm (AID 1175); settings: DCIP absorbance 600 nm, higher = more signal, called active from +8 up or from −8 down;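 also: recombinant parasite enzyme with a five histidine tag at its C terminus; test concentration not given here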
# Sequence of Dihydroorotate dehydrogenase (quinone), mitochondrial (Plasmodium falciparum (isolate 3D7)) (Q08210 whole entry, looked up): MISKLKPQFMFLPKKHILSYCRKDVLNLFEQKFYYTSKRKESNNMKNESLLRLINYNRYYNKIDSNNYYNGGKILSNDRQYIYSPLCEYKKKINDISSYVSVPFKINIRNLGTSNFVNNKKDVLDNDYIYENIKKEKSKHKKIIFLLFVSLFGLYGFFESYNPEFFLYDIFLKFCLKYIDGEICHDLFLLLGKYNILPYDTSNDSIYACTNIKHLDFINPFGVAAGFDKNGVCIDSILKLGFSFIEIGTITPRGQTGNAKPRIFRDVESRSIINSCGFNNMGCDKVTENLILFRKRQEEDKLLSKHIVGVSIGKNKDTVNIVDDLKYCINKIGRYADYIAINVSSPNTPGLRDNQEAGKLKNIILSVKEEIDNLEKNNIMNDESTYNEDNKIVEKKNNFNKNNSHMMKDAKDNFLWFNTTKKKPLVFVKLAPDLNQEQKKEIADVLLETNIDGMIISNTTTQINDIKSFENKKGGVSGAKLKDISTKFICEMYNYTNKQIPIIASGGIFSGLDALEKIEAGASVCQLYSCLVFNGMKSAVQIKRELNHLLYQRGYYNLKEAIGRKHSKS
# [15] = P. aeruginosa biofilm formation inhibitors, primary screen, strain PAO1, LB-PBS medium, absorbance 600 nm (AID 1176); also: test concentration not given here; settings: P. aeruginosa PAO1 growth/biofilm, A600, 12 h; higher = more signal
# [16] = S. cerevisiae RM11-1a growth modifiers, primary screen, strain RM11-1a, OD600, basal, 24 h (AID 1177); settings: OD600, 24 h, higher = more signal, called active from +8 up or from −8 down;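 also: cultures grown under basal conditions with no added stressor; test concentration not given here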
# [17] = E. coli acrAB mutant growth effects, primary screen, E. coli filamentation inducers, strain DRC39, OD650, 24 h (AID 1178); settings: higher = more signal, called active from +8 up or from −8 down;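 also: growth measured as culture turbidity by optical density at 650 nm; test concentration not given here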
# [18] = E. coli acrAB mutant growth effects, primary screen, E. coli filamentation inducers, strain DRC39, OD650, 48 h (AID 1179);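 also: screen aims at cell division blockers that make cells filament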; settings: E. coli DRC39 delta-acrAB growth, higher = more signal, called active from +8 up or from −8 down
# [19] = RPMI8226 myeloma cell viability, profiling panel, resazurin fluorescence, basal, 24 h, PK04 Diversity Set (AID 1180); settings: higher = more signal;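 also: RPMI8826 multiple myeloma cell line at 5000 cells per well; test concentration not given here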
# [20] = biological target: E3 ubiquitin-protein ligase XIAP (Homo sapiens) (UniProt P98170); assay: XIAP binders, primary screen, biophysical, small-molecule microarray, fluorescence 635 nm (AID 1181); settings: small-molecule microarray binding, higher = more signal;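 also: score merges 667 nm emission and signal to noise over triplicate slides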
# Sequence of E3 ubiquitin-protein ligase XIAP (Homo sapiens) (P98170 whole entry, looked up): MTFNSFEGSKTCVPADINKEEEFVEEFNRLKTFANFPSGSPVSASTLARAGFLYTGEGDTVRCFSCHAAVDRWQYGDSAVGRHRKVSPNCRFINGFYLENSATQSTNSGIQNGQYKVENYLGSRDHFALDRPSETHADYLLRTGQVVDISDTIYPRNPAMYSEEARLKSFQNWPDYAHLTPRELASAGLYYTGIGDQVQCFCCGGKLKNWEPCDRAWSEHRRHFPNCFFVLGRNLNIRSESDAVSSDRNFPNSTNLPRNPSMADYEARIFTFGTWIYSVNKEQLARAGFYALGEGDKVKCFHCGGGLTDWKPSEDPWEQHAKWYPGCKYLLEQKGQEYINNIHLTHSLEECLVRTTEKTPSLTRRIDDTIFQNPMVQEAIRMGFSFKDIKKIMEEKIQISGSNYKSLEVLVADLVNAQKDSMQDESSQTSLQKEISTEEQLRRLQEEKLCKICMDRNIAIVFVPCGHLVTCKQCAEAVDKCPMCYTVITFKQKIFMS
SMILES,z-score [1],z-score [2],z-score [3],z-score [4],z-score [5],z-score [6],z-score [7],z-score [8],z-score [9],z-score [10],z-score [11],z-score [12],z-score [13],composite z-score [14],z-score [15],z-score [16],z-score [17],z-score [18],z-score [19],composite z-score [20]
CCCNC(=O)OC[C@H]1O[C@H](CCON=Cc2ccc(C(=O)N3[C@H](c4ccc(C)cc4)[C@@H](C)CC[C@H]3C(=O)OC)cc2)C=C[C@@H]1Oc1ccc(OC)cc1,-0.167,0.885,-0.0578,-0.164,-0.581,2.75,-3.26 (inactive),0.694,0.235,-0.471 (inactive),-0.73,1.85 (inactive),-0.686 (inactive),0.415 (inactive),0.511 (inactive),0.729 (inactive),0.567 (inactive),0.353 (inactive),-0.203,0.0623
CC(C)CON=C1C[C@@H](O)[C@@H](O)[C@@H]2[C@@H]3C(=O)N(c4cccc(Oc5ccccc5)c4)C(=O)[C@@H]3CC[C@@H]12,1.52,0.797,0.626,-0.779,0.0135,0.291,0.411 (inactive),0.615,-1.78,-0.908 (inactive),-0.271,-1.81 (inactive),-1.5 (inactive),-1.71 (inactive),0.659 (inactive),-1.86 (inactive),-0.321 (inactive),-0.791 (inactive),-0.0778,0.125
CC(C)=CCCC(C)=CCON=C1C[C@@H](O)[C@@H](O)[C@@H]2[C@@H]3C(=O)N(C(C)(C)C)C(=O)[C@@H]3CC[C@@H]12,0.0392,0.523,0.121,-1.09,-0.562,-0.279,-0.365 (inactive),-0.231,0.947,-1.03 (inactive),-0.976,-0.0139 (inactive),0.408 (inactive),0.661 (inactive),1.23 (inactive),-0.0348 (inactive),-0.106 (inactive),-1.26 (inactive),-0.11,-0.172
C[C@@H](c1ccccc1)N1C(=O)[C@H]2[C@H]3[C@H](O)[C@H](O)CC(=NOCc4ccccc4)[C@H]3CC[C@H]2C1=O,0.654,-0.602,-0.159,0.503,0.13,0.879,0.925 (inactive),0.00496,-1.55,-0.428 (inactive),-0.137,-0.18 (inactive),-1.03 (inactive),-0.964 (inactive),-0.179 (inactive),0.783 (inactive),0.273 (inactive),1.12 (inactive),0.76,-0.184
O=C1C=C[C@@H](O)[C@@H]2[C@@H]3C(=O)N(C[C@@H]4CCCO4)C(=O)[C@@H]3CC[C@@H]12,-0.663,0.316,0.324,-0.121,0.757,1.09,0.0236 (inactive),-0.643,0.744,-0.379 (inactive),0.111,0.499 (inactive),0.561 (inactive),-0.0546 (inactive),-0.425 (inactive),0.0539 (inactive),0.117 (inactive),-0.282 (inactive),0.91,0.0032
CC(CCC(=O)OC[C@H]1O[C@H](C#Cc2ccccc2)C=C[C@@H]1Oc1ccc(C)cc1)=NO[C@H](C)c1cn([C@H](CO)Cc2ccccc2)nn1,0.122,-0.643,-0.34,-3.06,-3.97,0.0151,-1.08 (inactive),-0.712,-0.547,0.804 (inactive),0.151,0.815 (inactive),-0.0044 (inactive),1.1 (inactive),0.463 (inactive),1.78 (inactive),0.348 (inactive),-0.0348 (inactive),0.274,0.0191
CCOC(=O)NN=C1C[C@@H](O)[C@@H](O)[C@@H]2[C@@H]3C(=O)N(c4ccc(F)cc4F)C(=O)[C@@H]3CC[C@@H]12,0.187,-0.384,-1.12,0.218,0.617,0.333,0.076 (inactive),0.285,-0.326,0.485 (inactive),1.06,0.559 (inactive),0.514 (inactive),-0.0225 (inactive),0.118 (inactive),0.916 (inactive),0.239 (inactive),-0.559 (inactive),0.562,-0.0663
CCOC(=O)C1=NO[C@]2(C=C(Br)C3(OCCCO3)[C@H]3O[C@H]32)C1,-0.718,-0.188,-0.186,-0.986,-0.172,-1.04,-0.207 (inactive),0.157,0.199,0.0721 (inactive),-0.706,-0.175 (inactive),-0.734 (inactive),-0.671 (inactive),-0.646 (inactive),-0.847 (inactive),0.336 (inactive),0.645 (inactive),-0.549,0.201
COC(=O)CC=C[C@@H](C)[C@@H](C=NO[C@@H](C)c1cn([C@H](CO)Cc2ccccc2)nn1)OC,0.52,1.03,0.656,0.354,-0.609,0.341,1.08 (inactive),0.0532,0.723,-0.493 (inactive),-0.849,-0.966 (inactive),0.104 (inactive),-0.842 (inactive),-0.418 (inactive),-2.71 (inactive),0.24 (inactive),-0.913 (inactive),-0.514,-0.139
